M1 PAM: human M1 muscarinic receptor positive allosteric modulators, primary screen, CHO-K1 cells, Fluo-8 calcium fluorescence, 1536-well | Muscarinic acetylcholine receptor M1 (Homo sapiens), P11229 | CHO-K1 hM1, ACh EC20; 0% = ACh EC20, 100% = maximal ACh | activation, % at 3 µM | actives 0.088% (n = 360,000); in the data active means activation above about 19%, passing the limit was not always enough
Target sequence (P11229 whole entry, looked up): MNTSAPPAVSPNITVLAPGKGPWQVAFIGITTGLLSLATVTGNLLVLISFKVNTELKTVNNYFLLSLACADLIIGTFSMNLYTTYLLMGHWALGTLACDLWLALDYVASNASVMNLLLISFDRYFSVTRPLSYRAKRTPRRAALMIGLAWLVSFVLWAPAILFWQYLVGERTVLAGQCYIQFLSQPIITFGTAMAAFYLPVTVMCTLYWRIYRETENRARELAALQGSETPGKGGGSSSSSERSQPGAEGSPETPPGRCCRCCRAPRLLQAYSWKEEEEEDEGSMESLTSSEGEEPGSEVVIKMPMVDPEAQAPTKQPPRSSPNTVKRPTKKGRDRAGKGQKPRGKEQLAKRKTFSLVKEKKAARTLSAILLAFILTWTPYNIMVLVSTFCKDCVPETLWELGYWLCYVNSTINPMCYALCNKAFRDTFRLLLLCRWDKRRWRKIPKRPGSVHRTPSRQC
M1 PAM parental: nonselective calcium activators in parental CHO-K1 cells, primary screen, counter-screen for M1 PAM project, cell-based, Fluo-8 calcium fluorescence, full deck, 1536-well; ATP EC20; 0% at ATP EC20, 100% at ATP max; activation, % at 3 µM; actives 0.02% (n = 360,000);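 active means activation above the run cutoff, the mean activation of all test compounds plus 3 SD, cut at about 40% in these data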;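 further: peak over basal fluorescence ratio in a 140 s read after ATP addition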
M1 ag parental: counter-screen for M1 agonists: effect in parental CHO-K1 cells. Fluo-8 calcium fluorescence; scaled to maximal ATP response, vehicle zero. AID 602248, 2012. actives 0.48% (n = 360,000). activation, % at 3 µM; in the data active means activation above about 15%;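 further: untransfected CHO-K1 host cells lacking M1 receptor as counterscreen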
CHRM1 antagonist: human M1 muscarinic receptor antagonists, primary screen, CHO-K1 cells, Fluo-8 calcium fluorescence, 1536-well; Muscarinic acetylcholine receptor M1 (Homo sapiens), P11229; CHO-K1 hM1, ACh EC80 antagonist; inhibition, % at 3 µM; actives 1.3% (n = 360,000); AID 588852, 2011;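 active means percent inhibition above its own plate's cutoff, namely the mean of that plate's compound wells plus 3 SD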;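 further: peak over basal fluorescence ratio during 140 s after agonist addition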
M1 ag: human M1 muscarinic receptor agonists, primary screen, Fluo-8 calcium fluorescence, CHO-K1 cells, HTS. Muscarinic acetylcholine receptor M1 (Homo sapiens), P11229. CHO-K1 hM1, agonist mode; 0% DMSO, 100% acetylcholine EC100. activation, % at 3 µM. actives 0.33% (n = 360,000);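 active means activation above the run's mean compound activation plus 3 SD, cut at about 16% in these data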;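 further: peak over basal fluorescence ratio within a 140 s kinetic read after compound addition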
CHO-K1 Ca antag: counter-screen for M1 antagonists: effect in parental CHO-K1 cells; ATP-induced calcium, Fluo-8 fluorescence; inhibition, % at 3 µM; actives 0.6% (n = 360,000); AID 602250;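 active means inhibition above a per-plate cutoff, the plate's mean sample inhibition plus 3 SD, cut at about 24% in these data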
Of the large screens only hits and unclear results are named; the others gave an inactive call. This is a sample that favours compounds with a hit; in the whole collection about 2.3% have one here.

NC(=O)c1nsc(C(=O)N(c2ccccc2F)C(C(=O)NCc2ccc(F)cc2)c2ccc(O)cc2)c1N (stereo not drawn)	CHRM1 antagonist 37
COc1ccccc1CNC(=O)C(NS(=O)(=O)c1cccc2nsnc12)C(C)C (stereo not drawn)	none
CCCOC(=O)c1ccc(OCC(O)Cn2c(C)nc3ccccc32)cc1 (stereo not drawn)	CHRM1 antagonist 40
CC(C)CC1C(=O)N(Cc2cn(CC3CCCCC3)nn2)CCS(=O)(=O)N1Cc1ccc(-c2ccncc2)cc1 (stereo not drawn)	M1 ag 19
Cc1ccc([C@@H]2C[C@H]3CN(Cc4cccc(Cl)c4)C(=O)[C@]34CCCN24)o1	none
CN(C)c1ccc(-c2cc(NC=O)c3ncc(-c4ccc(F)c(Cl)c4)n3c2)cc1	M1 ag parental 20
COc1ccc(NS(=O)(=O)c2cc(NC(=O)CCNC(C)=O)ccc2N2CCCCC2)cc1	CHRM1 antagonist 44
CCN(CC(=O)Nc1ccc(S(=O)(=O)N2CCCC2)cc1)Cc1ccccc1	CHRM1 antagonist 45
Nc1[nH]c(C(=O)c2ccccc2)c(-c2ccccc2Cl)c1C(=O)c1ccccc1	none (no result: M1 PAM, CHRM1 antagonist, M1 ag)
CC1CCCN(S(=O)(=O)c2ccc(NC(=O)C3CCN(C(=O)C(C)(C)C)CC3)cc2)C1 (stereo not drawn)	none
CC(C)C[C@@H](CN1CCC[C@H]1CN1C(=O)C(=O)NC[C@@H]1Cc1ccccc1)N1C[C@H](Cc2ccccc2)N(CC2CCCCC2)C(=O)C1=O	none (no result: M1 PAM, CHRM1 antagonist, M1 ag)
COc1ccc2c(c1)CCN(C(=O)CCl)C2C1C(=O)CCCC1=O (stereo not drawn)	M1 ag 25
COc1cc(CNCc2ccccn2)ccc1OCc1ccc(Cl)cc1Cl	CHO-K1 Ca antag 25
O=C(Nc1ccc(SC(F)F)cc1)c1ccc2nccnc2c1	M1 ag parental 16.7
CC1CCC(NS(=O)(=O)c2ccc(N3CCCC3=O)cc2)CC1 (stereo not drawn)	M1 ag parental 20, CHRM1 antagonist 46
CCCN(CC1CC1)C(=O)COC(=O)c1ccc(CNS(=O)(=O)c2ccc(F)c(Cl)c2)cc1	none
O=C(NC1CCCC1)C1CCN(C(=O)NCc2ccccc2)CC1	none
Cc1nn(-c2ccccc2)c(Cl)c1/C=C/C(=O)c1ccccc1	CHO-K1 Ca antag 28
CCn1c(SCc2ccccc2)nnc1-c1ccc(S(=O)(=O)N2CCCCC2)cc1	CHRM1 antagonist 26.9
COCCn1c(=S)[nH]c2cc(C(=O)N(CCO)Cc3ccccc3)ccc2c1=O	none
O=C(NCCCN1CCCC1)c1ccc2c(c1)N(Cc1ccccc1)CCS2	none
O=C(CN1C(=O)c2cccnc2Oc2ccc(Cl)cc21)NCCCc1ccccc1	CHRM1 antagonist 30.0
CCOC(=O)c1[nH]c2ccc(C(=O)OC)cc2c1C(=O)OCC	CHO-K1 Ca antag 25.2
O=C(Nc1ccc(-c2noc(CCc3ccccc3)n2)cc1)c1cccnc1	CHRM1 antagonist 26.1
CCCCN1C(=N)N([C@@H](CN2CCC[C@H]2CN2C(N)=NC[C@@H]2Cc2ccccc2)C(C)C)C[C@H]1Cc1ccccc1	CHRM1 antagonist 58.6
Cc1cc([N+](=O)[O-])nn1CC(=O)N(C)C1CCCCC1	none
CC(Oc1ccc(Cl)cc1)C(=O)NNC(=S)NC(=O)c1ccco1 (stereo not drawn)	M1 ag parental 31.8, M1 ag 51.0
CC(=O)c1ccc(NC(=O)CN2C(=O)/C(=C/C=C/c3ccccc3)SC2=S)cc1	none
O=C(NC1CCOC1=O)OCc1ccccc1 (stereo not drawn)	none
CCc1nc2ccc(C(=O)NCc3ccc4c(c3)OCO4)cn2c1N(C)Cc1cccs1	none
CN(C)CCNc1nc2sc3c(c2c(=O)n1Cc1ccccc1)CCCCC3	CHRM1 antagonist 73
Cc1ccc(C(=O)NNC(=O)c2ccco2)cc1	none
CCC1Sc2ccc(S(=O)(=O)Nc3ccc(OC)cc3)cc2NC1=O (stereo not drawn)	M1 ag parental 18.3

Compound activity from PubChem BioAssay.
